# In ChEMBL document CHEMBL4513141, “CO-ADD screening of NIH (USA) - Clinical Collection” (2021):
# Potency and affinity values are given separately.
# Tested on: Staphylococcus aureus
# Conditions: Concentration 20 uM; ASSAY_TEST Inhibition of Bacterial Growth; detection method Absorption (OD600); MEDIA CAMHB; plate type 384well; NBS; CORNING #3640; time 18 hr
row,SMILES,Inhibition [%]
1,CCN(CC)CC1CCCCN1CC(=O)N1c2ccccc2C(=O)Nc2cccnc21 (stereo unspecified) [OTENZEPAD],7.92
2,O=C(O)c1cc(-c2ccc(F)cc2F)ccc1O [DIFLUNISAL],-11.25
3,CCC1=C[C@H]2CN(C1)Cc1c([nH]c3ccccc13)[C@@](C(=O)OC)(c1cc3c(cc1OC)N(C)[C@H]1[C@@](O)(C(=O)OC)[C@H](OC(C)=O)[C@]4(CC)C=CCN5CC[C@]31[C@@H]54)C2.O=C(O)C(O)C(O)C(=O)O.O=C(O)C(O)C(O)C(=O)O,13.36
4,CC(=O)Nc1ccc(CC(=O)O)cc1 [ACTARIT],-0.71
5,Nc1nc(=O)c2nc(CNc3ccc(C(=O)N[C@@H](CCC(=O)O)C(=O)O)cc3)cnc2[nH]1 [FOLIC ACID],10.57
6,CCCCC(=O)OC1(C(=O)CO)CCC2C3CCC4=CC(=O)CCC4(C)C3C(O)CC21C (stereo unspecified),4.02
7,CC(C)NCC(O)c1ccc(NS(C)(=O)=O)cc1.Cl (stereo unspecified) [SOTALOL HYDROCHLORIDE],-25.28
8,CCN(CC)CCOC(=O)C1(C2CCCCC2)CCCCC1.Cl [DICYCLOMINE HYDROCHLORIDE],8.61
9,CCc1ccc(CCOc2ccc(CC3SC(=O)NC3=O)cc2)nc1.Cl (stereo unspecified) [PIOGLITAZONE HYDROCHLORIDE],3.82
10,Oc1ncc(F)cn1,12.62
11,CN(C)CC[C@@H](c1ccc(Br)cc1)c1ccccn1.O=C(O)/C=C\C(=O)O [DEXBROMPHENIRAMINE MALEATE],4.45
12,CCCc1nc(C)c2c(O)nc(-c3cc(S(=O)(=O)N4CCN(CC)CC4)ccc3OCC)nn12.O=C(O)CC(O)(CC(=O)O)C(=O)O,14.18
13,Cl.Clc1cccc(Cl)c1NC1=NCCN1 [CLONIDINE HYDROCHLORIDE],11.8
14,CN(C)CCOC(c1ccc(Cl)cc1)c1ccccn1.O=C(O)/C=C\C(=O)O (stereo unspecified) [CARBINOXAMINE MALEATE],10.84
15,CC(=O)OCC(=O)[C@@]12OC(C)(C)O[C@@H]1C[C@H]1[C@@H]3C[C@H](F)C4=CC(=O)C=C[C@]4(C)[C@@]3(F)[C@@H](O)C[C@@]12C [FLUOCINONIDE],10.01
16,CN1CCC(=C2c3ccccc3CC(=O)c3sccc32)CC1.O=C(O)/C=C/C(=O)O [KETOTIFEN FUMARATE],6.88
17,Cc1ccc(C)c(OCCCC(C)(C)C(=O)O)c1 [GEMFIBROZIL],11.1
18,C[C@]12CC[C@@H]3c4ccc(O)cc4CC[C@H]3[C@@H]1CC[C@@H]2O [ESTRADIOL],2.2

row,SMILES,Inhibition [%]
1,CC(COc1ccccc1Cc1ccccc1)N1CCCCC1.O=P(O)(O)O (stereo unspecified),12.26
2,CCOC(=O)OC(C)OC1=C(C(=O)Nc2ccccn2)N(C)S(=O)(=O)c2ccccc21 (stereo unspecified) [AMPIROXICAM],16.07
3,CS(=O)(=O)c1ccc(-c2cc(Br)sc2-c2ccc(F)cc2)cc1 [DUP-697],14.13
4,Nc1nc(N)c2nc(-c3ccccc3)c(N)nc2n1,-4.86
5,Cl.Nc1c2c(nc3ccccc13)CCCC2 [TACRINE HYDROCHLORIDE],10.46
6,NCC(=O)CCC(=O)O [AMINOLEVULINIC ACID],8.53
7,Nc1ccn([C@@H]2O[C@H](CO)[C@@H](O)[C@@H]2O)c(=O)n1 [CYTARABINE],17.83
8,CCC1(c2ccccc2)C(=O)NCNC1=O [PRIMIDONE],13.4
9,Oc1ccc(/C=C/c2cc(O)cc(O)c2)cc1 [RESVERATROL],19.49
10,CCCOc1ccc(C(=O)OCCN(CC)CC)cc1N.Cl [PROPARACAINE HYDROCHLORIDE],-1.38
11,O=C1C(CC[S+]([O-])c2ccccc2)C(=O)N(c2ccccc2)N1c1ccccc1 (stereo unspecified) [SULFINPYRAZONE],18.52
12,Cl.O[C@@H](c1cc(C(F)(F)F)nc2c(C(F)(F)F)cccc12)[C@H]1CCCCN1,36.85
13,Nc1ccn([C@@H]2CS[C@H](CO)O2)c(=O)n1 [LAMIVUDINE],9.88
14,O=S(=O)([O-])CCS.[Na+] [MESNA],2.58
15,CCCCC(=O)N(Cc1ccc(-c2ccccc2-c2nnn[nH]2)cc1)[C@H](C(=O)O)C(C)C,14.82
16,CC(N)C12CC3CC(CC(C3)C1)C2.Cl (stereo unspecified) [RIMANTADINE HYDROCHLORIDE],6.08
17,CC=CC(=O)N(CC)c1ccccc1C,8.78
18,CC[C@H](C)C(=O)O[C@H]1C[C@H](O)C=C2C=C[C@H](C)[C@H](CC[C@@H](O)C[C@@H](O)CC(=O)[O-])[C@H]21.[Na+] [PRAVASTATIN SODIUM],12.65
